In the library only some 4.7% were active in any assay of this set; here they are far more common.
HTT prom inh – Primary qHTS for Identification of Small Molecule Inhibitors of Huntingtin Promoter Activity. Potency, µM (highest dose often 57.5 µM), hits mostly inhibitors. AID 1508623, 2021. 0.93% of 48,000 active. HEK293 HTT promoter firefly luciferase reporter, 24 h; further: nearly all actives have a fitted effect of over 50% in size
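Luminescence was read after Dual-Glo reagent and a 10 min room-temperature incubation. Values were normalized to vehicle (0% activity) and zero RLU (-100% activity). Reporter HEK293 cells had been exposed to compounds (up to 57.5 uM final) for 24 h.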
FH mod – Identification of activators of human fumarate hydratase by quantitative high-throughput screening. AID 1347055, 2019. FH coupled MDH/diaphorase resazurin fluorescence, 15 min. Fumarate hydratase, mitochondrial (Homo sapiens), P07954. Potency, µM (titrated, usually from 79.9 µM), hits mostly inhibitors. 0.22% of 54,000 active; further: the screen sought activators but most active calls are inhibition curves; nearly all actives have a fitted effect of over 45% in size
NTMT1 inhibitor – Primary qHTS for Inhibitors of N-terminal methyltransferase 1 (NTMT1): MTaseGlo Assay | 2.5% of 59,000 active | NTMT1 MTase-Glo SAH luminescence, purified enzyme | Potency, µM (top dose mostly 114 µM), hits mostly inhibitors | N-terminal Xaa-Pro-Lys N-methyltransferase 1 (Homo sapiens), Q9BV86; further: nearly all actives have a fitted effect of over 65% in size
Target sequence (Q9BV86 whole entry, looked up): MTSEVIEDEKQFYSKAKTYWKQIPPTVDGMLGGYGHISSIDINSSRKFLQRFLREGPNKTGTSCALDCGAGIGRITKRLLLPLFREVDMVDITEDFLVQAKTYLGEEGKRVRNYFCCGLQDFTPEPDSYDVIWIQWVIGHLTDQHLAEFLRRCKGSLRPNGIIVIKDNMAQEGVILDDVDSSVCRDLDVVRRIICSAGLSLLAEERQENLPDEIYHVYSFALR
HTT-AS promoter – Primary qHTS for Identification of Small Molecule Activators of Huntingtin-Antisense Promoter Activity; AID 1508624, 2021; 0.24% of 48,000 active; HEK293 HTT-AS promoter firefly luciferase reporter, 24 h; response scale: percent change from vehicle, -100% = no light; Potency, µM (doses to about 57.5 µM), hits mostly activators; further: nearly all actives have a fitted effect of over 55% in size
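Firefly luciferase signal from promoter-reporter HEK293 cells was scaled between vehicle (0%) and zero RLU (-100%). Compounds were tested at final concentrations of up to 57.5 uM over 24 h at 37 degrees C. PTC124 at 50 uM final served as control inhibitor.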
GPR32 ag – qHTS for Agonists of Human Resolvin D1 Receptor DRV1. CHO-K1 GPR32 beta-arrestin PathHunter luminescence, 90 min; zero percent set by DMSO-only wells. activation, % at 76.9 µM. 2.5% of 48,000 active;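 active means activation of at least 60% and not above a set upper limit, about 1 call in 100 departs from these limits; inconclusive means activation of 40% to 60%, or above that upper limit; inactive means activation under 40%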
Target sequence (O75388 whole entry, looked up): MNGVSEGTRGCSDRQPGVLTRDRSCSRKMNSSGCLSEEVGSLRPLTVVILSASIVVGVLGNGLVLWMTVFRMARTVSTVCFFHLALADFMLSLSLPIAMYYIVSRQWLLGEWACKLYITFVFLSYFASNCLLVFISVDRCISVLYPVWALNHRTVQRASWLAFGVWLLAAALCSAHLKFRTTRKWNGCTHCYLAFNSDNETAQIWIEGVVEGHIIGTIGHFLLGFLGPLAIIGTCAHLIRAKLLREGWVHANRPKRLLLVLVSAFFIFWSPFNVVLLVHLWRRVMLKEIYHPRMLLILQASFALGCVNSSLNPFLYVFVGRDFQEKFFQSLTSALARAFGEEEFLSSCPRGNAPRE
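Engineered CHO-K1 line co-expressing GPR32-ProLink and EA-beta-arrestin. Compound treatment lasted 90 min at 37 °C. Luminescence was recorded after 1 h with substrate at ambient temperature, relative to DMSO basal wells.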
A number is an active result; i = inactive; ? = inconclusive; nt = no result given; ! = not confirmed by another sample; [ ] = remark or other dose. Unless noted, the call rests on the fitted dose curve; in most records, active means well fitted curve in the direction sought with a large enough effect; inconclusive means small, poorly fitted or top-dose-only effect, or another doubt; inactive means no such curve, though single readings can be large; an effect the other way counts as inactive or inconclusive.

SMILES	HTT prom inh	FH mod	NTMT1 inhibitor	HTT-AS promoter	GPR32 ag
Nc1ccc(O)c([N+](=O)[O-])c1	i	?	35.5µM	?	i
COc1cc(/C=C/c2nc(C#N)c(N3CCCCCC3)o2)cc(OC)c1OC	i	28.2µM	?	i	i
CCCCN(C)C(=O)C1CCCN(c2ncnc3onc(C)c23)C1 (centres undefined)	1.8µM	i	i	i	i
COc1cc(Cl)c(S(=O)(=O)N2CCN(c3c(C)cccc3C)CC2)cc1Cl	i	i	i	i	i
CN(CC(=O)N(Cc1ccc(C2CCCCC2)cc1)c1ccc(C(=O)O)c(O)c1)S(=O)(=O)c1c(F)c(F)c(F)c(F)c1F	i	i	31.6µM	i	nt
O=C(Nc1cccc(Cl)c1Cl)c1ccc2c(c1)N(Cc1cccc(Cl)c1)C(=O)c1ccccc1S2(=O)=O	i	i	i	i	i
N#Cc1cnc2cnc(NCc3cccnc3)cc2c1Nc1ccc(F)c(Cl)c1	nt	i	?	nt	nt
CCc1cccc(NC(=O)CCc2c(C)nc3c(c2C)c(=O)n(C)c(=O)n3C)c1	i	i	89µM	i	i
CCNC(=O)c1noc(-c2cc(C(C)C)c(O)cc2O)c1-c1ccc(CN2CCOCC2)cc1	?	i	?	i	nt
Cc1ccc(C(=O)Nc2ccccc2)cc1S(=O)(=O)Nc1ccccc1	i	i	i	i	94.8
CCOC(=O)c1cccc(Nc2nc(C(=O)OCC)nc3ccccc23)c1	?	i	i	i	i
COc1ccc(NC(=O)c2cccn2-c2nnc(N3CCCCC3)s2)c(OC)c1	i	i	i	i	i
CC(C)Oc1ccc(CNC(=O)Cn2nc(N3CCN(c4ccccc4)CC3)ccc2=O)cc1	i	i	89.1µM	i	67.9
COc1cccc(C(=O)Nc2ccccc2OCc2cc(=O)n3cc(C)ccc3n2)c1	i	i	i	i	i
O=C(NCCc1ccc(Cl)cc1)c1ccc2c(c1)N(Cc1ccccc1)C(=O)CS2	?	i	i	i	i
N#CC1=C2SCN(C3CCCCC3)CN2C(=O)CC1c1c(F)cccc1Cl (centres undefined)	i	i	31.6µM	i	i
CCC1CCCCN1CCCNC(=O)c1cc2c(=O)n(CC)c3ccccc3c2s1 (centres undefined)	i	i	?	i	i
O=C(Cn1nc2c(cc1=O)CCCC2)NCc1ccccc1	i	i	89µM	?	i
COc1cc(NS(=O)(=O)c2ccc(-c3cc(C)no3)cc2)cc(OC)c1	1.78µM	i	i	i	i
Cc1cc(O)cc(O[C@@H]2O[C@H](CO)[C@@H](O)[C@H](O)[C@H]2O)c1	nt	i	i	nt	nt
CCc1nc(C)cn1S(=O)(=O)c1ccc(Cl)c(Cl)c1OC	12.6µM	i	i	i	i
COc1ccc(C)cc1NC(=O)Cn1c(=O)oc2cc(S(=O)(=O)N3CCCCC3)ccc21	?	i	?	i	84
CS(=O)(=O)Nc1cccc(-c2cc(F)c(S(=O)(=O)N3CCN(S(=O)(=O)c4ccc5c(c4)OCCO5)CC3)cc2F)c1	nt	nt	17.8µM	nt	nt
COc1cc(OC)c(/C=C/S(=O)(=O)Cc2ccc(OC)c(NCC(=O)O)c2)c(OC)c1	nt	i	?	nt	nt
Cc1ccccc1Cn1nc(C)c(NC(=O)c2cc(CC(C)C)on2)c1C	nt	nt	nt	nt	63.8
SMILES	HTT prom inh	FH mod	NTMT1 inhibitor	HTT-AS promoter	GPR32 ag
Cc1cc(C)c(CNC(=O)c2cc(-c3ccc(N4CCN(C)CC4)nc3)cc3c2c(C)cn3C(C)C)c(=O)[nH]1	nt	nt	i	nt	nt
CCOc1ccc(CNC(=O)C2CCN(c3nnc(-n4c(C)ccc4C)s3)CC2)cc1	14.1µM	i	i	i	i
CCN(CC)CCn1c(-c2ccccc2)nc2c(NCCOC)nc(C)nc21	nt	nt	i	nt	nt
C#C[C@]1(O)CC[C@H]2[C@@H]3CCC4=Cc5oncc5C[C@]4(C)[C@H]3CC[C@@]21C	i	i	?	i	i
Cc1cc(C)c(Cn2c3ccccc3c3cnn(CC(=O)NCCc4ccccc4)c(=O)c32)c(C)c1	i	i	i	i	i
COc1ccc(C2C=C(c3ccccc3)Nc3nc(NS(=O)(=O)c4ccc(Cl)cc4)nn32)cc1 (centres undefined)	i	?	?	i	?
COc1cccc(NC(=O)c2c(C)oc3nc(C)nc(N4CCCC4)c23)c1	i	i	89.1µM	i	i
Cc1cc(C)c2c(=O)cc(CSc3n[nH]c(C)n3)[nH]c2c1	i	i	i	i	i
CCOC(=O)c1c(NC(=O)COc2ccc(Br)cc2)sc(C(C)=O)c1C	i	i	i	i	i
O=C(O)c1ccc(S(=O)(=O)N(Cl)Cl)cc1	i	i	?	i	i
Nc1ncnc2n[nH]c(Nc3ccc(F)cc3)c12	nt	i	50.1µM!	nt	i
CCc1cnc2c(c1SC(C(C)=O)C(=O)N(C)C)c(=O)n(C)c(=O)n2C (centres undefined)	i	i	25.1µM	i	i
CCN(CC)c1ccc(NC(=O)c2cccn2-c2nnc(N3CCCCC3)s2)c(C)c1	?	?	?	i	76
O=C(Nc1ccccc1)c1cccc(S(=O)(=O)Nc2cccc(F)c2)c1	?	i	i	i	i
CCOc1ccc2nc(N(Cc3cccnc3)C(=O)c3ccco3)sc2c1	i	i	i	?	i
CCCCn1c(-c2ccc(C)cc2)c(C)n2c3c(=O)n(C)c(=O)n(C)c3nc12	i	i	?	i	85
Cc1ccc(-c2cn(-c3ccc(Cl)cc3)c(S(=O)(=O)CC(=O)Nc3ccccc3)n2)cc1	i	i	i	?	i
CCOc1ccccc1NC(=O)c1c(NC(=O)c2ccccc2)sc2c1CCCC2	i	i	i	i	66
Cc1ccc(Cn2ccn(CC(=O)Nc3c(C)cc(C)cc3C)c(=O)c2=O)cc1	i	i	50.1µM	i	i
COc1cccc(NC(=O)Cn2c(=O)oc3cc(S(=O)(=O)N4CCCCC4)ccc32)c1	?	i	i	i	116
Cc1oc2ccc(O)c(CN3CCCC(C)C3)c2c1C(=O)Nc1ccccc1 (centres undefined)	i	i	i	i	i
Cc1ccc(-n2ncc3c(NCCCN4CCOCC4)ncnc32)cc1C	?	i	50.1µM	i	i
Cc1c(O)cccc1C(=O)N[C@@H](CSc1ccccc1)[C@H](O)CN1C[C@H]2CCCC[C@@H]2C[C@@H]1C(=O)NC(C)(C)C	?	i	i	i	nt
Nc1ccc(C(=O)O)c(O)c1	i	i	i	i	i
Cc1nn(Cc2noc(C(=O)NCc3cccc(F)c3)n2)c(C)c1Br	i	i	i	i	73.1
Cc1ccc(C(=O)Nc2ccccc2)cc1S(=O)(=O)Nc1ccc(Br)cc1	?	?	i	i	?
Cc1ccc(-n2ncc3c(N4CCCCC4)ncnc32)cc1Cl	i	i	i	i	i

Screening data deposited in PubChem BioAssay by National Center for Advancing Translational Sciences (NCATS).
